A549 tox: kills or reduces viability of A549 cells in Nrf2 counter-screen | A549 ARE-Fluc cells, CellTiter-Fluor viability, 18-24 h | Potency, µM (top dose mostly 46 µM), for inactives: top-dose activity change, negative = cytotoxicity, usual class: inhibitors | 390,000 compounds, 0.16% hits; further: on the % scale 0 is the no-effect control and ±100 the full control effect
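Cytotoxicity counterscreen: CellTiter-Fluor fluorescence was measured in A549 ARE_Fluc cells after 18-24 h of compound exposure in a concentration series. The subsequent BugLite luminescent read reports ARE-luciferase activity.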
IDH1 R132H inh: human IDH1 R132H inhibition; O75874; IDH1-R132H enzyme, NADPH consumption, diaphorase/resazurin fluorescence; Potency, µM (titrated, usually from 76.6 µM), for the others: at the highest dose activity change, negative = inhibition, most hits filed as inhibitors; 390,000 compounds, 0.093% hits; AID 602179; further: on the % scale 0 is the no-effect control and ±100 the full control effect; nearly all actives have a fitted effect of over 65% in size
Target sequence (O75874 whole entry R132H, stated change not applied): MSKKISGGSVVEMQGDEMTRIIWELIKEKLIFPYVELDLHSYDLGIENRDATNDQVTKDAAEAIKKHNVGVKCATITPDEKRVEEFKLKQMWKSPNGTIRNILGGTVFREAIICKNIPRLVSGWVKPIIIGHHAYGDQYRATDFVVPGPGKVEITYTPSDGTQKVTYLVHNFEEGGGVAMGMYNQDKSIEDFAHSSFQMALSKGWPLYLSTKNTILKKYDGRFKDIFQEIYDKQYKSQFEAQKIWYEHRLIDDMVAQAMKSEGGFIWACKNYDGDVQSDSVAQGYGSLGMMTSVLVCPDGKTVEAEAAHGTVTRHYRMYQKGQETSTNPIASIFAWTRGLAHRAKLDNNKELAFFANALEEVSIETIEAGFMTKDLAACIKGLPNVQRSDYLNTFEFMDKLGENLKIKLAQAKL
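IDH1-R132H (0.5 ug/mL) preincubated 30 min with compound, then NADPH (0.016 mM) and alpha-KG (2 mM) added; 80 min at RT, pH 7.5. Remaining NADPH coupled via diaphorase/resazurin to fluorescence (540/590 nm); concentration-response curves normalized to no-enzyme control.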
Nrf2 inh: inhibitors of Nrf2 signaling. A549 ARE-Fluc reporter, luciferase luminescence, 18-24 h. Potency, µM (top dose mostly 46 µM), inactives show at the top dose activity change, negative = inhibition, hits mostly inhibitors. 360,000 compounds, 2.1% hits. AID 504444; further: on the % scale 0 is the no-effect control and ±100 the full control effect; nearly all actives have a fitted effect of over 60% in size
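Cells were seeded and rested 2 h, then exposed to compounds for 18-24 h. CellTiter-Fluor was read first as a viability measure. BugLite was added 15 min before the final luminescent read of ARE-luciferase activity in A549 cells.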
ELG1 DNA repair: ELG1-dependent DNA repair inhibition; 330,000 compounds, 2.3% hits; HEK293T ELG1-luciferase reporter, luminescence, 16 h; DNA damage induced by 5-fluorouridine; Potency, µM (series often up to 46.1 µM), without a hit: at the highest dose activity change, negative = inhibition, usual class: inhibitors; further: on the % scale 0 is the no-effect control and ±100 the full control effect; nearly all actives have a fitted effect of over 55% in size
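In this reporter screen, reduction of luminescence relative to DMSO vehicle indicated activity. Compounds and 5-fluorouridine were added together to 2,000 cells per well, incubated for 16 hr at 37 °C, then developed with ONE-Glo.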
Nrf2 activator: activates Nrf2 signaling; Potency, µM (series often up to 46.1 µM), for inactives: at the highest dose activation, actives largely listed as activators; AID 624171; 410,000 compounds, 0.31% hits; AREc32 ARE-luciferase reporter (MCF7-derived line), luminescence, 24 h; further: % of control where 0% means no effect; nearly all actives have a fitted effect of over 65% in size
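ARE activation measured as luciferase luminescence (Steady-Glo, 30 min RT) in AREc32_Fluc cells after 24 hr compound exposure at 37 deg C, 5% CO2; cells seeded overnight at 1000/well in OPTI-MEM, 5% FBS.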
An asterisk follows results filed as active; ? = inconclusive; nt = no result shown; [ ] = another dose, or the depositor's remark. Shown are actives, neighbours in structure and some others; about 3.8% of the full set was active somewhere. The call rests on the fitted dose curve; in most records, active means well fitted curve in the direction sought with a large enough effect; inconclusive means small, poorly fitted or top-dose-only effect, or another doubt; inactive means no such curve, though single readings can be large; an effect the other way counts as inactive or inconclusive. Potency means the concentration at half of the fitted maximal effect.

SMILES | A549 tox | IDH1 R132H inh | Nrf2 inh | ELG1 DNA repair | Nrf2 activator
COc1ccc(OCC(=O)Nc2c3c(nn2C(C)(C)C)CSC3)cc1 | -6% | 2% | 12µM* | ? | 1%
CCOC(=O)c1c(S(=O)(=O)N2CCN(c3ccccc3OC)CC2)c(C)n(C)c1C | 10% | 22% | 20% | nt | 0%
Cc1cccc(C)c1N1C(=O)CCC(C)(C)C1=O | -2% | -8% | 0% | 6% | 0%
COc1ccc(-c2n[nH]c(C)c2-c2ccc(Cl)cc2)c(O)c1OC | 0% | 5% | 4% | 12µM* | -1%
Cc1c(N2C(=O)/C(=C\c3ccc(N(C)C)cc3)N(C)C2=S)c(=O)n(-c2ccccc2)n1C | 15µM* | 2% | -9% | -15% | 0%
COc1cc2[nH]c3c(N4CCN(c5ccc(Cl)cc5)CC4)ncnc3c2cc1OC | 2%[1.84 µM] | -2% | ? | -7% | 0%
Cc1ccc(NC(=O)C(=Cc2ccc(C(=O)O)cc2)C(=O)Nc2ccc(C)cc2C)c(C)c1 | ? | 4% | ? | 16µM* | ?
Cc1cc(C)c(C#N)c(OCC(=O)c2ccc(Br)cc2)n1 | -3% | 11% | 3% | -3% | 6.3µM*
Cc1cccc(C)c1NC(=O)CN(C)C(=O)C1CCN(c2ncnc3sc(C)c(C)c23)CC1 | -2% | -2% | ? | ? | 0%
CC(C)(C)C(=O)Nc1ccc(C(=O)Nc2cccc(Oc3ccc(C(=O)O)c(C(=O)O)c3)c2)cc1 | 2% | -1% | 21µM* | -6% | -2%
COC(=O)c1ccc(COc2ccccc2/C=C/C(=O)c2ccc(OCC(=O)O)cc2)cc1 | -1% | 9% | 2% | -12% | 18µM*
O=c1c2ccccc2c(C=NC2CCN(Cc3ccccc3)CC2)c(O)n1Cc1ccc2c(c1)OCO2 | nt | nt | nt | 6.5µM* | nt
CCc1ccc(OC)c(S(=O)(=O)Nc2ccc(Cc3ccncc3)cc2)c1 | -23% | 3% | 18µM* | -28% | 7%
COC(=O)c1cn(-c2ccccc2)nc1-c1ccc(OC)cc1 | 11% | -3% | -14% | 26µM* | 4%
C[C@@H]1CN([C@@H](C)CO)C(=O)Cc2cc(NC(=O)Nc3ccc(C(F)(F)F)cc3)ccc2O[C@@H]1CN(C)S(=O)(=O)c1ccc(Cl)cc1 | ? | -3% | ? | 21µM* | -4%
Cc1ccccc1S(=O)(=O)N1CCN(c2nc(-c3cccs3)nc3ccccc23)CC1 | 7% | nt | -13% | nt | nt
CC(C)c1csc(CN2CCC(C(=O)Nc3cccc(-c4ccco4)c3)CC2)n1 | nt | 0% | nt | nt | 21%
CN(C)C(=O)c1ccc(NC(=O)c2cccc(S(=O)(=O)N3CCN(Cc4ccccc4)CC3)c2)cc1 | -4% | 0% | 18µM* | nt | 0%
CC1CCN(C(=O)Cn2cc(SCC(=O)NCc3ccc(F)cc3)c3ccccc32)CC1 | -18% | -18% | 1% | nt | 7%
Cc1ccc(Nc2c(-c3ccc(Br)o3)nc3ccccn23)cc1 | -3% | 11% | 13% | nt | 4%
Cc1cccc(N2C(=O)CC(N3CCN(c4ccccn4)CC3)C2=O)c1 (stereo not drawn) | 0% | 2% | -17% | 4% | 0%
Cc1cc2cc(CCNS(=O)(=O)c3ccc(Br)cc3)c(=O)[nH]c2cc1C | -11% | -4% | -10% | nt | -1%
Cc1ccc(-n2nc(C)c3c2C(Br)C(C)(C)CC3=O)nc1 (stereo not drawn) | -14% | 3% | 7.3µM* | nt | 12%
C=C(C)CN=c1scc(C)n1/N=C/c1ccco1 | -8% | 18% | 2% | 18% | 13µM*
CCOc1ccccc1NC(=O)CN(c1ccc(C)cc1)S(=O)(=O)c1c(C)noc1C | -4% | 2% | 16µM* | ? | 0%
SMILES | A549 tox | IDH1 R132H inh | Nrf2 inh | ELG1 DNA repair | Nrf2 activator
COc1cccc2cc(-c3nc(-c4ccccc4F)no3)c(=O)oc12 | 6% | 10% | ? | nt | 4%
O=C(Nc1ccc(F)cc1F)c1cc(Cl)sc1Cl | -8% | 17% | ? | ? | 14µM*
CC(=O)c1ccc(NC(=O)CCc2c(C)nn(-c3ccc4nncn4n3)c2C)cc1 | 5% | -17% | nt | nt | -1%
CCCCn1c(SCC(=O)Nc2cc(C(F)(F)F)cc(C(F)(F)F)c2)nnc1C(CC)N(C)C (stereo not drawn) | ? | 6% | 13µM* | -28% | 6%
COc1cccc(CN(C)C(=O)c2cc(S(=O)(=O)N3CCN(c4ccccc4)CC3)ccc2Cl)c1 | -14% | 1% | 21µM* | 18% | -1%
COCCN1Cc2cc3cc(C)ccc3nc2SC1=Nc1cccc(OC)c1 | 2% | 6% | -6% | ? | 0%
O=[N+]([O-])c1ccc(C(O)C(CO)NC(=S)Nc2ccccc2)cc1 (stereo not drawn) | 0% | -1% | -17% | 8.2µM* | -1%
Cc1ccc(C(=O)NCC(c2cccs2)S(=O)(=O)c2cccs2)cc1C (stereo not drawn) | -8% | 1% | nt | nt | 10%
O=c1[nH]c(C2CCN(S(=O)(=O)c3ccc(F)cc3)CC2)nc2c1nnn2Cc1ccc2c(c1)OCCO2 | -11% | 4% | ? | 26µM* | 5%
COc1ccc2nc(NC(=O)CCc3cc(OC)c(OC)c(OC)c3)sc2c1 | 0% | -4% | -11% | 10µM* | 0%
Cc1ccn2c(Nc3ccccc3C)c(-c3ccccn3)nc2c1 | ? | -4% | ? | ? | 2%
Cc1cc(C(F)(F)F)nn1-c1nc(-c2ccccc2)cc(C(F)(F)F)n1 | 0% | 13% | -21% | nt | 3%
O=C(OCc1ccccc1Cl)C1CC(=O)N(Cc2ccco2)C1 (stereo not drawn) | 2% | 5% | 5% | 16% | 5%
O=C(O)c1cccc(CSc2nnc(COc3ccccc3)o2)c1 | 3% | 2% | nt | 26% | -2%
CCOC(=O)N1CCN(C(=O)COc2cccc3c2CCN(Cc2cccc(C)c2)C3=O)CC1 | -4% | 3% | ? | 21µM* | 3%
O=C(OCc1nc2ccccc2s1)c1ccc(Br)s1 | ? | 6% | nt | ? | 11µM*
O=c1[nH]c2ccc(NCc3ccccc3OCc3ccc(Cl)cc3)cc2[nH]1 | -17% | 3% | ? | 8.2µM* | 10%
